Experiment [1] is described as follows: Quantitative High-Throughput drug screen in 47 multiple myeloma cell lines against the NCATS MIPE library collection: Karpas25_ECACC cell viability assay (AID 1918968; further: nearly all actives have a fitted effect of over 35% in size). Summed up: (§1)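 Viability readout: CellTiter-Glo luminescence following 5 min room-temperature incubation with reagent. Prior exposure: 48 h, 37C, humidified 5% CO2, 500 cells per well.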
A short description of experiment [2]: Quantitative High-Throughput drug screen in 47 multiple myeloma cell lines against the NCATS MIPE library collection: KMS27_JCRB cell viability assay (AID 1918970). Further: nearly all actives have a fitted effect of over 30% in size. In outline:
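Viability inhibition screen, 48 h compound exposure, luminescent ATP read-out.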

Experiment [3] can be described thus: Quantitative High-Throughput drug screen in 47 multiple myeloma cell lines against the NCATS MIPE library collection: KMS12PE_JCRB cell viability assay (AID 1918972). Further: nearly all actives have a fitted effect of over 30% in size. In outline:
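CellTiter-Glo luminescence (ATP) after 48 h compound exposure, 37C/5% CO2; 500 cells/well; MIPE 4.0 approved/investigational drugs pinned in; DMSO = 100%, media only = 0% viability.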

Experiment [4] in a line: Quantitative High-Throughput drug screen in 47 multiple myeloma cell lines against the NCATS MIPE library collection: KMS21BM_JCRB cell viability assay (AID 1918974). To be noted: ATP luminescence, 48 h; viability: at 45.8 µM (top of the series). In outline:
as §1

A short description of experiment [5]: Quantitative High-Throughput drug screen in 47 multiple myeloma cell lines against the NCATS MIPE library collection: KMS26_JCRB cell viability assay (AID 1918975). Further: nearly all actives have a fitted effect of over 45% in size. In outline:
(§2)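 Approved and investigational drugs from MIPE 4.0 were added by pin tool to 500 cells per well. After 48 hours at 37C, ATP-based CellTiter-Glo luminescence indicated remaining viability.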

The nature of experiment [6]: Quantitative High-Throughput drug screen in 47 multiple myeloma cell lines against the NCATS MIPE library collection: MOLP8_DSMZ cell viability assay (AID 1918977). Further: nearly all actives have a fitted effect of over 45% in size. Summed up: (§3)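 500 cells/well; MIPE 4.0 drugs pin-transferred; 48 h, 37C, 5% CO2. CellTiter-Glo, 5 min RT, luminescence. Controls: DMSO 100%, media 0%.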
A short description of experiment [7]: Quantitative High-Throughput drug screen in 47 multiple myeloma cell lines against the NCATS MIPE library collection: NCIH929_DSMZ cell viability assay (AID 1918978). Further: nearly all actives have a fitted effect of over 35% in size. In outline: as §3
Experiment [8] can be described thus: Quantitative High-Throughput drug screen in 47 multiple myeloma cell lines against the NCATS MIPE library collection: MM1S_ATCC cell viability assay (AID 1918980). Further: nearly all actives have a fitted effect of over 45% in size. Summed up:
as §3

A short description of experiment [9]: Quantitative High-Throughput drug screen in 47 multiple myeloma cell lines against the NCATS MIPE library collection: MM1R_ATCC cell viability assay (AID 1918981). Further: nearly all actives have a fitted effect of over 35% in size. Summed up: as §3
A short description of experiment [10]: Quantitative High-Throughput drug screen in 47 multiple myeloma cell lines against the NCATS MIPE library collection: LP1_DSMZ cell viability assay (AID 1918982). Further: nearly all actives have a fitted effect of over 35% in size. Summed up: as §3
Experiment [11] can be described thus: Quantitative High-Throughput drug screen in 47 multiple myeloma cell lines against the NCATS MIPE library collection: KMS28PE_JCRB cell viability assay (AID 1918983). Further: nearly all actives have a fitted effect of over 35% in size. Summed up: as §3
Experiment [12] in a line: Quantitative High-Throughput drug screen in 47 multiple myeloma cell lines against the NCATS MIPE library collection: L363_DSMZ cell viability assay (AID 1918984). Further: nearly all actives have a fitted effect of over 40% in size. In outline:
as §3

Experiment [13] is described as follows: Quantitative High-Throughput drug screen in 47 multiple myeloma cell lines against the NCATS MIPE library collection: KMS34_JCRB cell viability assay (AID 1918985). Further: nearly all actives have a fitted effect of over 40% in size. Summed up: as §3
The nature of experiment [14]: Quantitative High-Throughput drug screen in 47 multiple myeloma cell lines against the NCATS MIPE library collection: OCIMY7_PLB cell viability assay (AID 1918987). Further: nearly all actives have a fitted effect of over 65% in size. In outline:
as §3

Experiment [15] can be described thus: Quantitative High-Throughput drug screen in 47 multiple myeloma cell lines against the NCATS MIPE library collection: H1112_PLB cell viability assay (AID 1918967; further: nearly all actives have a fitted effect of over 30% in size). Summed up: as §1
The nature of experiment [16]: Quantitative High-Throughput drug screen in 47 multiple myeloma cell lines against the NCATS MIPE library collection: KMS12BM_JCRB cell viability assay (AID 1918971). Further: nearly all actives have a fitted effect of over 35% in size. Summed up:
as §2

The nature of experiment [17]: Quantitative High-Throughput drug screen in 47 multiple myeloma cell lines against the NCATS MIPE library collection: KMS20_JCRB cell viability assay (AID 1918973). Further: nearly all actives have a fitted effect of over 45% in size. Summed up: as §1
The nature of experiment [18]: Quantitative High-Throughput drug screen in 47 multiple myeloma cell lines against the NCATS MIPE library collection: OCIMY1_PLB cell viability assay (AID 1918979). Further: nearly all actives have a fitted effect of over 35% in size. In outline:
as §3

The nature of experiment [19]: Quantitative High-Throughput drug screen in 47 multiple myeloma cell lines against the NCATS MIPE library collection: MMM1_PLB cell viability assay (AID 1918976). Further: nearly all actives have a fitted effect of over 35% in size. In outline: as §3

Inconclusive results are not listed. The source made the active and inactive calls. The call rests on the fitted dose curve; in most records, active means well fitted curve in the direction sought with a large enough effect; inconclusive means small, poorly fitted or top-dose-only effect, or another doubt; inactive means no such curve, though single readings can be large; an effect the other way counts as inactive or inconclusive.
Potency means the concentration at half of the fitted maximal effect.

As to `C[C@@H]1CC[C@H]2[C@@H](C)C(=O)O[C@@H]3O[C@@]4(C)CC[C@H]1[C@]32OO4`, the Potency in [1] is 469 nM (active); in [5] it was 11800 nM (active); in [6], 187 nM (active); in [7], 13200 nM (active); in experiment [8] it was 296 nM (active); in experiment [13] it was 2960 nM (active). Also, the Potency in [14] was 1870 nM (active). The Potency result in [2], in [3], in experiment [4], in experiment [9], in [10] and in [11] was “inactive” throughout. The Potency entry in experiment [12] was “inactive”.
With `O=C1CCC[C@@H]2[C@H]3CCCN4CCC[C@@H](CN12)[C@@H]34`, the Potency result in experiment [15], in experiment [2], in [5] and in [7] was “inactive” each time.
Turning to `O=C(N[C@H]1CN2CCC1CC2)c1ccc(Cl)cc1`, the Potency entry in experiment [16], in [5], in [9], in experiment [10], in [11] and in [13] was “inactive” throughout. In addition, the Potency was 37200 nM (active) in experiment [4] and 2960 nM (active) in [8].
`O=C1C=CC[C@@H]2[C@H]3CCCN4CCC[C@@H](CN12)[C@@H]34`: the Potency entry in experiment [17], in experiment [18], in [10], in experiment [12] and in [13] was “inactive” throughout. Moreover, the Potency in experiment [8] was 20900 nM (active); in experiment [11], 16600 nM (active).
Turning to `Cc1ccccc1-n1c(Cn2ncc3c(N)ncnc32)nc2cccc(C)c2c1=O`, the Potency in [1] was 264 nM (active); in [2], 23.5 nM (active); in [16], 7430 nM (active); in experiment [17], 132 nM (active); in experiment [7] it was 332 nM (active); in [8] it was 118 nM (active). The Potency in experiment [9] is 16600 nM (active); in experiment [11], 9350 nM (active); in [12], 74.3 nM (active); in experiment [14] it was 3320 nM (active).
In the case of `CC(=O)O[C@@]12CO[C@H]1C[C@H](O)[C@@]1(C)C(=O)[C@H](O)C3=C(C)[C@@H](O)C[C@@](O)([C@@H](OC(=O)c4ccccc4)[C@@H]21)C3(C)C`, the Potency is 1480 nM (active) in [16], 2640 nM (active) in experiment [11], 3720 nM (active) in experiment [13] and 2090 nM (active) in experiment [14]. For the same compound, in experiment [5], the Potency result is “inactive”.
Take `CCOC(=O)Nc1ccc(NCc2ccc(F)cc2)cc1N`: the Potency is 10500 nM (active) in experiment [15], 14800 nM (active) in experiment [7], 18700 nM (active) in experiment [8] and 10500 nM (active) in [14]. The Potency entry in experiment [4], in experiment [5], in [19], in experiment [9], in [10] and in experiment [11] was “inactive” in each case. The Potency result in experiment [13] was “inactive”.
In the case of `COC(=O)[C@@H](N)CCCN=C(N)N[N+](=O)[O-]`, the Potency result in experiment [15], in experiment [2], in experiment [6], in [7], in [9] and in experiment [10] was “inactive” throughout. The Potency entry in [11] and in experiment [13] was “inactive” in each case.
Regarding `CC(=O)Nc1ccc(OC[C@](C)(O)C(=O)Nc2ccc([N+](=O)[O-])c(C(F)(F)F)c2)cc1`, the Potency entry in experiment [15], in experiment [5] and in experiment [7] was “inactive” each time. For the same compound, the Potency in experiment [14] is 10500 nM (active).
For `O=C(N[C@@H](COc1ccc2[nH]c(=O)[nH]c2c1)c1ccccc1)c1cccn(Cc2ccc(F)c(F)c2)c1=O`, the Potency in experiment [2] was 20900 nM (active); in experiment [17], 18700 nM (active); in experiment [8], 16600 nM (active); in [12], 18700 nM (active). The Potency entry in experiment [13] was “inactive”.
With `CC(O)=C(C#N)C(=O)Nc1cc(Br)ccc1Br`, the Potency in [15] was 935 nM (active); in experiment [16], 20900 nM (active); in experiment [17], 6620 nM (active); in experiment [5] it was 18700 nM (active); in experiment [19], 16600 nM (active); in experiment [8], 20900 nM (active). For the same compound, the Potency in experiment [11] was 14800 nM (active). For the same compound, the Potency result in experiment [7] and in experiment [10] was “inactive” in each case.
For the compound `O=C(Nc1ccncc1)C(=O)c1cn(Cc2ccc(Cl)cc2)c2ccccc12`, the Potency in experiment [1] was 46.9 nM (active); in [2], 20.9 nM (active); in experiment [16], 148 nM (active); in experiment [3] it was 20.9 nM (active); in [4], 7.4 nM (active); in experiment [5], 9350 nM (active). Besides, the Potency in experiment [19] was 14800 nM (active); in experiment [7], 1320 nM (active); in [18], 118 nM (active); in [9] it was 187 nM (active); in experiment [10], 93.5 nM (active); in experiment [12], 13.2 nM (active). Also, the Potency was 46.9 nM (active) in [13] and 1 nM (active) in experiment [14].
On to `Clc1ccccc1C(c1ccccc1)(c1ccccc1)n1cccn1`, for which the Potency entry in experiment [15], in experiment [2], in experiment [3], in experiment [17], in experiment [7] and in experiment [18] was “inactive” throughout. In addition, the results for the Potency in experiment [6], in experiment [9] and in experiment [11] were 16600 nM (active), 23500 nM (active) and 11800 nM (active), respectively.
`C=C[C@@H]1CN2CCC1C[C@@H]2[C@@H](O)c1ccnc2ccccc12` (stereo partly specified): the Potency in [1] was 8330 nM (active); in experiment [2], 5260 nM (active); in [16], 23500 nM (active); in [3] it was 7430 nM (active); in experiment [19], 18700 nM (active); in [7], 18700 nM (active). The Potency in [11] was 18700 nM (active); in [14] it was 7430 nM (active). Further, the Potency result in [18] was “inactive”.
For `COC1=C[C@@H]2[C@@H]3Cc4ccc(OC)c(O)c4[C@]2(CCN3C)CC1=O`, the Potency in [1] was 2960 nM (active); in experiment [17] it was 1660 nM (active); in experiment [7], 1660 nM (active); in [12], 2960 nM (active); in [14] it was 3320 nM (active). Further, the Potency result in [11] is “inactive”.
As for `Cc1c(N)nc([C@H](CC(N)=O)NC[C@@H](N)C(N)=O)nc1C(=O)N[C@H](C(=O)N[C@@H](C)[C@H](O)[C@@H](C)C(=O)N[C@@H](C(=O)NCCc1nc(-c2nc(C(=O)NCCC[S+](C)C)cs2)cs1)[C@@H](C)O)C(O[C@H]1O[C@H](CO)[C@H](O)[C@@H](O)[C@@H]1O[C@H]1O[C@H](CO)[C@@H](O)[C@H](OC(N)=O)[C@H]1O)c1cnc[nH]1` (stereo partly specified), the Potency is 5900 nM (active) in [15]; 296 nM (active) in [2]; 935 nM (active) in experiment [17]; 20900 nM (active) in experiment [8]; 264 nM (active) in experiment [13]. The Potency entry in [10] and in [11] was “inactive” in each case.
Consider `Cc1ccccc1-n1c(Cn2cnc3c(N)ncnc32)nc2cccc(C)c2c1=O`, for which the Potency in experiment [1] was 187 nM (active); in experiment [2] it was 296 nM (active); in [16], 1480 nM (active); in experiment [17] it was 296 nM (active); in experiment [4], 235 nM (active); in [5], 2960 nM (active). The Potency in experiment [7] is 41.8 nM (active); in experiment [9] it was 187 nM (active); in experiment [11], 296 nM (active); in experiment [13], 148 nM (active); in experiment [14], 1320 nM (active).

(Values after PubChem BioAssay (NCATS).)
